# Source: PubChem
# DT40 TDP1 CPT – growth inhibition of DT40 Tdp1-/-;hTDP1 cells with camptothecin (screen for TDP1 inhibitors); chicken DT40 Tdp1-/-;hTDP1 cells + 20 nM CPT, ATP luminescence, 48 h; Potency, µM (top dose mostly 46.2 µM), inactives show at the top dose activity change, negative = growth inhibition, usual class: inhibitors; 420,000 compounds, 12% hits; AID 686979; note: nearly all actives have a fitted effect of over 55% in size
#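 Chicken DT40 Tdp1-/- cells complemented with human TDP1, 400 cells/well, exposed to compounds plus 20 nM camptothecin for at least 48 h at 37 C; viability read as ATP content by CellTiter-Glo luminescence.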
# VP16 counter – inhibits Gal4-VP16 luciferase reporter, ROR gamma counter-screen; Drosophila S2 Gal4-VP16 UAS-luciferase, luminescence, 20 h; Potency, µM (titrated, usually from 53.6 µM), for inactives: at the top dose activity, negative = inhibition, hits mostly inhibitors; 310,000 compounds, 3.5% hits;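 note: Gal4-VP16 expression switched on by copper sulfate through the metallothionein promoter; nearly all actives have a fitted effect of over 50% in size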
# TDP1 cell noCPT – qHTS for Inhibitors of human tyrosyl-DNA phosphodiesterase 1 (TDP1): qHTS in cells in absence of CPT; DT40 Tdp1-/- hTDP1 cells, no CPT, ATP luminescence, 48 h; Potency, µM (doses to about 46.2 µM), for the others: top-dose activity change, negative = growth inhibition, most hits filed as inhibitors; 420,000 compounds, 15% hits; note: nearly all actives have a fitted effect of over 55% in size
#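 Growth kinetics read by CellTiter-Glo luminescence after ≥48 hr at 37 °C. Cells: DT40 Tdp1-/- stably carrying human TDP1, 400 per well, compound exposure in the absence of CPT (DMSO vehicle).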
# TDP1 block – blocks human tyrosyl-DNA phosphodiesterase 1 | AID 485290 | recombinant TDP1, AlphaScreen DNA substrate cleavage | 350,000 compounds, 0.28% hits | Potency, µM (titrated, usually from 130 µM), inactives show at the highest dose activity change, negative = inhibition, most hits filed as inhibitors | Q9NUW8; note: nearly all actives have a fitted effect of over 40% in size
# Target sequence (Q9NUW8 whole entry, looked up): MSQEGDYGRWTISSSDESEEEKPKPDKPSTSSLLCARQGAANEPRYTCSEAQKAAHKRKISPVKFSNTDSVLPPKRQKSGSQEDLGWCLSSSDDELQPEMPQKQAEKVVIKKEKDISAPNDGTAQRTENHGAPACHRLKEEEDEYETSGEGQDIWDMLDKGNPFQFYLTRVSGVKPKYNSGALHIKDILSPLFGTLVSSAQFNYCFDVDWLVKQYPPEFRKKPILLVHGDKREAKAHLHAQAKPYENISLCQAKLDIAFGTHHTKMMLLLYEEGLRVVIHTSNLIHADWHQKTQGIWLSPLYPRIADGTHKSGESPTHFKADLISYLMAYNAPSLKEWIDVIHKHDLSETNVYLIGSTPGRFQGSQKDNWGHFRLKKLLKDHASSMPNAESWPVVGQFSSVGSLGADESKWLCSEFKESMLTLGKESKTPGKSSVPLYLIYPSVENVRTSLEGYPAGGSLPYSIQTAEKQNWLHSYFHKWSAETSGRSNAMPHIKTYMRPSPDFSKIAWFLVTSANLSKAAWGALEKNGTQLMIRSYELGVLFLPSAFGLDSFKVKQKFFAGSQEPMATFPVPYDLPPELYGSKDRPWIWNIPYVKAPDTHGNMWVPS
#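 Here, a 5' biotin and 3' phosphotyrosine-FITC DNA oligonucleotide reports Tdp1 activity: intact substrate bridges AlphaScreen beads, while cleavage leaves a 3' phosphate and drops signal. All incubations at room temperature.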
# RORg inh – inhibitors of mouse ROR gamma transcriptional activity; Drosophila S2 Gal4-RORgamma UAS-luciferase reporter, 20 h; Potency, µM (titrated, usually from 53.6 µM), for the others: top-dose activity change, negative = inhibition, most hits filed as inhibitors; 310,000 compounds, 5.4% hits; AID 2551; note: nearly all actives have a fitted effect of over 60% in size
#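 Compounds are pin-transferred onto Drosophila Schneider cells expressing a copper-inducible Gal4–ROR gamma transactivation domain fusion. After 1 hr, copper sulfate is added to 700 uM final; luciferase is read 20 hr later.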
# The depositor's hits bear a star; ? = inconclusive; . = not tested or not shown; [ ] = remark or other dose. Sampled rows, rich in hits. Any-hit rate of the full collection: about 19%. Calls come from the whole dose curve; as a rule, active = well fitted curve in the direction sought with a large enough effect; inconclusive = small, poorly fitted or top-dose-only effect, or another doubt; inactive = no such curve, though single readings can be large; an effect the other way counts as inactive or inconclusive. % is set by controls: 0 for no effect and ±100 for the full control effect; potency is the fitted concentration of half-maximal effect.
SMILES,DT40 TDP1 CPT,VP16 counter,TDP1 cell noCPT,TDP1 block,RORg inh
Fc1ccc(NC(=S)NN2CCOCC2)cc1Cl,14%,?,-5%,5%,2.8µM*
Nc1[nH]c(C(=O)c2ccccc2)c(-c2ccccc2C(F)(F)F)c1C(=O)c1cccs1,23µM*,.,23µM*,.,.
CC(=O)Nc1nnc(CCS(=O)(=O)c2ccc(C)cc2)s1,-12%,.,?,.,.
COc1ccc(NC(=S)N2CCN(C(c3ccccc3)c3ccccc3)CC2)cc1OC,-27%,13µM*,-27%,3%,8.9µM*
O=c1c(CCc2ccccc2)nc2cnc(N3CCNCC3)nc2n1Cc1ccc(F)cc1,1µM*,?,?,.,4.5µM*
Cc1cc(=O)oc2c3c4c(cc12)OCCN4CCC3,?,?,-29%,-3%,?
COc1ccc(C/C(C)=N/NC(=S)Nc2ccc(Cl)cc2)cc1,15µM*,?,12µM*,-3%,11µM*
O=C(Cn1cc(S(=O)(=O)Cc2cccc(Cl)c2)c2ccccc21)Nc1ccccc1C(F)(F)F,13µM*,.,?,0%,.
CCOC(=O)Cc1csc(NC(=O)c2ccc(NC(C)=O)cc2)n1,-13%,?,-9%,0%,?
O=C(Cc1ccc(F)cc1)N/N=C/c1ccccn1,-19%,11%,-17%,3%,-32%
Cc1cccc(C(=O)N2CCC(=O)N(C(COCc3ccccc3)Cc3ccccc3)CC2)c1 (stereo not drawn),?,-5%,26µM*,5%,2%
c1ccc(C[C@H]2CN=C(Nc3ccccc3)N2CCCC2CCCC2)cc1,?,-1%,16µM*,.,-12%
CCCCOC(=O)c1ccc(NC(=O)Cc2coc3ccc(C(C)C)cc23)cc1,26µM*,.,23µM*,-4%,.
Cc1ccc(Cn2c(CN3CCN(c4cccc(Cl)c4)CC3)nc3c2c(=O)n(C)c(=O)n3C)cc1,18µM*,.,?,5%,.
CC(C)=CC(O)C/C(C)=C/COc1ccc2ccc(=O)oc2c1 (stereo not drawn),7.3µM*,-3%,9.2µM*,.,-2%
COc1ccc(NC(=O)Nc2ccc(Br)c(C)c2)cc1,1%,20%,-7%,5%,21%
COc1ccc(NC(=O)CN2C(=O)/C(=C3\SC(=S)N(C4CCS(=O)(=O)C4)C3=O)c3ccccc32)cc1 (stereo not drawn),9.2µM*,1%,18µM*,0%,-22%
C=CCN1c2ccccc2[C@]23C[C@@H](C(=O)OC)N(S(=O)(=O)c4ccc(C(F)(F)F)cc4)C2=NC(C(=O)OC)=C(C(=O)OC)[C@H]13,.,.,.,9%[12.3 µM],.
COc1ccc(C(C)=O)cc1COC(=O)c1cc(C)nc2ccccc12,?,8%,?,3%,-1%
COc1ccccc1CNc1nc(NCCN2CCNC2=O)c2sccc2n1,18µM*,.,?,.,.
CC(=O)Cc1cc(O)c2ccccc2c1OC(=O)c1ccccc1,?,6%,15µM*,4%,-7%
CCCCC1CCC(C(=O)N2CCOCC2)CC1 (stereo not drawn),0%,12%,-17%,8%,6%
C[C@H](CO)N1C[C@H](C)[C@H](CN(C)S(=O)(=O)c2cccs2)OCc2cnnn2CCCC1=O,4%,.,14%,.,.
CCN(CC)CCCNC(=O)CCC(=O)Nc1ccc2nc(N3CCC(C)CC3)cc(C)c2c1,?,0%,?,1%,2%
Cc1ccc(-c2cc(-c3ccc(C)cc3O)[nH]n2)cc1,5%,7.1µM*,?,.,4µM*
CC(=O)Nc1ccc(S(=O)(=O)N(C)CC(=O)NCCOc2ccccc2)cc1,-6%,.,-11%,0%,.
S=C(Nc1ccc(Br)cc1Cl)NN1CCOCC1,2%,18µM*,-11%,-5%,3.5µM*
Nc1ccc(C(=O)OCC(=O)Nc2cccc(S(=O)(=O)NC3=NCCCCC3)c2)cc1[N+](=O)[O-],-5%,.,?,-21%,.
O=C(c1ccccc1O)N1N=C(c2ccccc2)CC1(O)C(F)(F)F (stereo not drawn),-21%,?,2%,5%,8.9µM*
O=C(CSc1nnc(-c2cccc(S(=O)(=O)N3CCOCC3)c2)n1C1CCCCCC1)NCc1ccccc1,22µM*,-2%,?,2%,27%
